Measured values published in the supplement of paper PMC10849652.
The full data set covers some 7,900 targets. This sample favours those with a hit. About 0.6% of all pairs of compound and target were hits. Unmarked numbers belong to inactive results.

Each target was assayed with Cc1cc(Nc2cc(N3CCN(C)CC3)nc(Sc3ccc(NC(=O)C4CC4)cc3)n2)n[nH]1 [tozasertib] (assay: log2 fold change, soluble protein after heating vs DMSO (PISA); higher = thermal stabilisation; K562 cells, 10 uM, 30 min; active = over 0.2 and 3.5 SD of the protein, either way, in both replicates (recomputed)).
Procedure, shortened: (§1)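 K562 cells at 2×10^6 cells/mL were treated for 30 min with 10 μM compound, and aliquots were heated for 3 min over 48°C-58°C before pooling. Extraction used PBS with 0.5% NP-40 at 4°C, and soluble protein was the supernatant after 21,000xg for 90 min, measured by TMTpro 16plex LC-MS/MS with channel sums equalised. Thermal stability values, relative to control samples and from duplicates, are log2 fold changes.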

UniProt Q9Y6H1, sequence (Q9Y6H1 whole entry, looked up): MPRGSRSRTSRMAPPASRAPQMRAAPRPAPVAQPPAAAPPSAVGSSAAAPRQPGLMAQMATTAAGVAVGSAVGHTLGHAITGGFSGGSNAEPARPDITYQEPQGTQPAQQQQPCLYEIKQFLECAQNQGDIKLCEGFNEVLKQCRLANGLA
UniProt Q9NYV4, sequence (Q9NYV4 whole entry, looked up): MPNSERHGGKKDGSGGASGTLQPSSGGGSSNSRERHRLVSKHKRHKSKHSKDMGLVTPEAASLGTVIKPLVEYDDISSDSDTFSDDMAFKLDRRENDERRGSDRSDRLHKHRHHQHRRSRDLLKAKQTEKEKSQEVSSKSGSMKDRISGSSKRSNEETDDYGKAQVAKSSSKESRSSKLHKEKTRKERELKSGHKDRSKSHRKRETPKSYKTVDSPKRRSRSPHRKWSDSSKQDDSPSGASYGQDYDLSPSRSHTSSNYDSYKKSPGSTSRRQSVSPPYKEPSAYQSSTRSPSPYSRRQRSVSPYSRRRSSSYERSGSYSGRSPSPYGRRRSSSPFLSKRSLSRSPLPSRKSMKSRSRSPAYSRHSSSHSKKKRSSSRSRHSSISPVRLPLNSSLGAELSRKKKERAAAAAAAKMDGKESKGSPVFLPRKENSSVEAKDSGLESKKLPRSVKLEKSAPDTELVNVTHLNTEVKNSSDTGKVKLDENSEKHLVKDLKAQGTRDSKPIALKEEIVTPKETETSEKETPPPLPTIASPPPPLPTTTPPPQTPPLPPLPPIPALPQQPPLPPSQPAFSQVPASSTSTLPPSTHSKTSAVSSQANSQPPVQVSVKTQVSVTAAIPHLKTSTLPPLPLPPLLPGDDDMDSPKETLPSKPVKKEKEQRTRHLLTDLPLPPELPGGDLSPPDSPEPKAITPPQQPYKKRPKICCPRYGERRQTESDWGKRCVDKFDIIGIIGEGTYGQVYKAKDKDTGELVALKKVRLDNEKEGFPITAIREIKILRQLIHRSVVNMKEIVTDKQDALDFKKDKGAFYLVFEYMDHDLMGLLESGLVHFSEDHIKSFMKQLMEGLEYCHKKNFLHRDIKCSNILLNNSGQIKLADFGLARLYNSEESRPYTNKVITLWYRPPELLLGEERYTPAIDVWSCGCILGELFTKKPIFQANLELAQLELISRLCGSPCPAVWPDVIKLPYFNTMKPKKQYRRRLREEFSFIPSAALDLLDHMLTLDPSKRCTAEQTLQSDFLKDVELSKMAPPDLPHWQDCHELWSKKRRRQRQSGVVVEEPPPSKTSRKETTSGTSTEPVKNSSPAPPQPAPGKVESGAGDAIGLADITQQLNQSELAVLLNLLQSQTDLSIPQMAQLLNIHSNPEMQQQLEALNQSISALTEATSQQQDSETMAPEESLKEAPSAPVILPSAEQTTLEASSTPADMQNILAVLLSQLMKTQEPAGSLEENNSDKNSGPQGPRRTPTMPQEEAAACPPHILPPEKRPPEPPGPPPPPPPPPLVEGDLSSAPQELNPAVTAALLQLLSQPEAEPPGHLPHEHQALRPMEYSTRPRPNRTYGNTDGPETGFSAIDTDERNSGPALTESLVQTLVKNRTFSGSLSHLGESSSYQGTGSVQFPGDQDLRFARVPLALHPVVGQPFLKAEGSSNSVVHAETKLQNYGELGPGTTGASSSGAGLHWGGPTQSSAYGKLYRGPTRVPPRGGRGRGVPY
UniProt Q12996, sequence (Q12996 whole entry, looked up): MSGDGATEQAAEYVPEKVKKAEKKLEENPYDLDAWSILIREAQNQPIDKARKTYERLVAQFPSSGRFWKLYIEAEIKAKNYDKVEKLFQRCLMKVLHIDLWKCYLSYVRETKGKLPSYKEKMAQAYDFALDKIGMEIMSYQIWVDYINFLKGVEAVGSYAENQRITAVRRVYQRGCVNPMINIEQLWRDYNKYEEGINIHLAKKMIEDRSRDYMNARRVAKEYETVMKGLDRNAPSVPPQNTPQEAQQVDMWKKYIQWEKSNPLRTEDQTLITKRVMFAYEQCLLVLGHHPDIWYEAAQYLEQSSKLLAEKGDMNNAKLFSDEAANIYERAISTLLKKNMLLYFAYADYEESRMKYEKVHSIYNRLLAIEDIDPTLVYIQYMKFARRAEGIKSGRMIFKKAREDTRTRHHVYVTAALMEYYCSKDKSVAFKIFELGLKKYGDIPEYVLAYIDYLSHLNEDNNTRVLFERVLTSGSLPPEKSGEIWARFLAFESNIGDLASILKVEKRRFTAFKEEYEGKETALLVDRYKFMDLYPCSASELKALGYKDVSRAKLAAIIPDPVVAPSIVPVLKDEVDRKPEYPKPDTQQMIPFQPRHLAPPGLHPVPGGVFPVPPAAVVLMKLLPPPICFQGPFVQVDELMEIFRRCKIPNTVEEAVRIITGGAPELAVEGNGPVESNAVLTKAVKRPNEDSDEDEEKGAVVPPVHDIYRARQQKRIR
UniProt Q92851, sequence (Q92851 whole entry, looked up): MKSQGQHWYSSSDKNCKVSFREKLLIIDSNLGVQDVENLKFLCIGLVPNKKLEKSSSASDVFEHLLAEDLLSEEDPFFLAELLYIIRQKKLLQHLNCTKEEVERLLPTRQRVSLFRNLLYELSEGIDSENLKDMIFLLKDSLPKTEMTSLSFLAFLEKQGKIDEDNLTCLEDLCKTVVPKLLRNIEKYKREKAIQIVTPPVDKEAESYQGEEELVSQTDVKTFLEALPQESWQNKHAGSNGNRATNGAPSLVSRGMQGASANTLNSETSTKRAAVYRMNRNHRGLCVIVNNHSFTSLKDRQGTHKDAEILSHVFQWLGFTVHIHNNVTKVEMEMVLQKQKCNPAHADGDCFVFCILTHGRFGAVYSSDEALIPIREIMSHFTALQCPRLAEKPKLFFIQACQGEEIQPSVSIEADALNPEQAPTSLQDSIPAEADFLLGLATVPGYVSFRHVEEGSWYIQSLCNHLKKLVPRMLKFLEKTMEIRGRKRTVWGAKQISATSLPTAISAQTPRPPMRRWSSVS
UniProt P27708, sequence (P27708 whole entry, looked up): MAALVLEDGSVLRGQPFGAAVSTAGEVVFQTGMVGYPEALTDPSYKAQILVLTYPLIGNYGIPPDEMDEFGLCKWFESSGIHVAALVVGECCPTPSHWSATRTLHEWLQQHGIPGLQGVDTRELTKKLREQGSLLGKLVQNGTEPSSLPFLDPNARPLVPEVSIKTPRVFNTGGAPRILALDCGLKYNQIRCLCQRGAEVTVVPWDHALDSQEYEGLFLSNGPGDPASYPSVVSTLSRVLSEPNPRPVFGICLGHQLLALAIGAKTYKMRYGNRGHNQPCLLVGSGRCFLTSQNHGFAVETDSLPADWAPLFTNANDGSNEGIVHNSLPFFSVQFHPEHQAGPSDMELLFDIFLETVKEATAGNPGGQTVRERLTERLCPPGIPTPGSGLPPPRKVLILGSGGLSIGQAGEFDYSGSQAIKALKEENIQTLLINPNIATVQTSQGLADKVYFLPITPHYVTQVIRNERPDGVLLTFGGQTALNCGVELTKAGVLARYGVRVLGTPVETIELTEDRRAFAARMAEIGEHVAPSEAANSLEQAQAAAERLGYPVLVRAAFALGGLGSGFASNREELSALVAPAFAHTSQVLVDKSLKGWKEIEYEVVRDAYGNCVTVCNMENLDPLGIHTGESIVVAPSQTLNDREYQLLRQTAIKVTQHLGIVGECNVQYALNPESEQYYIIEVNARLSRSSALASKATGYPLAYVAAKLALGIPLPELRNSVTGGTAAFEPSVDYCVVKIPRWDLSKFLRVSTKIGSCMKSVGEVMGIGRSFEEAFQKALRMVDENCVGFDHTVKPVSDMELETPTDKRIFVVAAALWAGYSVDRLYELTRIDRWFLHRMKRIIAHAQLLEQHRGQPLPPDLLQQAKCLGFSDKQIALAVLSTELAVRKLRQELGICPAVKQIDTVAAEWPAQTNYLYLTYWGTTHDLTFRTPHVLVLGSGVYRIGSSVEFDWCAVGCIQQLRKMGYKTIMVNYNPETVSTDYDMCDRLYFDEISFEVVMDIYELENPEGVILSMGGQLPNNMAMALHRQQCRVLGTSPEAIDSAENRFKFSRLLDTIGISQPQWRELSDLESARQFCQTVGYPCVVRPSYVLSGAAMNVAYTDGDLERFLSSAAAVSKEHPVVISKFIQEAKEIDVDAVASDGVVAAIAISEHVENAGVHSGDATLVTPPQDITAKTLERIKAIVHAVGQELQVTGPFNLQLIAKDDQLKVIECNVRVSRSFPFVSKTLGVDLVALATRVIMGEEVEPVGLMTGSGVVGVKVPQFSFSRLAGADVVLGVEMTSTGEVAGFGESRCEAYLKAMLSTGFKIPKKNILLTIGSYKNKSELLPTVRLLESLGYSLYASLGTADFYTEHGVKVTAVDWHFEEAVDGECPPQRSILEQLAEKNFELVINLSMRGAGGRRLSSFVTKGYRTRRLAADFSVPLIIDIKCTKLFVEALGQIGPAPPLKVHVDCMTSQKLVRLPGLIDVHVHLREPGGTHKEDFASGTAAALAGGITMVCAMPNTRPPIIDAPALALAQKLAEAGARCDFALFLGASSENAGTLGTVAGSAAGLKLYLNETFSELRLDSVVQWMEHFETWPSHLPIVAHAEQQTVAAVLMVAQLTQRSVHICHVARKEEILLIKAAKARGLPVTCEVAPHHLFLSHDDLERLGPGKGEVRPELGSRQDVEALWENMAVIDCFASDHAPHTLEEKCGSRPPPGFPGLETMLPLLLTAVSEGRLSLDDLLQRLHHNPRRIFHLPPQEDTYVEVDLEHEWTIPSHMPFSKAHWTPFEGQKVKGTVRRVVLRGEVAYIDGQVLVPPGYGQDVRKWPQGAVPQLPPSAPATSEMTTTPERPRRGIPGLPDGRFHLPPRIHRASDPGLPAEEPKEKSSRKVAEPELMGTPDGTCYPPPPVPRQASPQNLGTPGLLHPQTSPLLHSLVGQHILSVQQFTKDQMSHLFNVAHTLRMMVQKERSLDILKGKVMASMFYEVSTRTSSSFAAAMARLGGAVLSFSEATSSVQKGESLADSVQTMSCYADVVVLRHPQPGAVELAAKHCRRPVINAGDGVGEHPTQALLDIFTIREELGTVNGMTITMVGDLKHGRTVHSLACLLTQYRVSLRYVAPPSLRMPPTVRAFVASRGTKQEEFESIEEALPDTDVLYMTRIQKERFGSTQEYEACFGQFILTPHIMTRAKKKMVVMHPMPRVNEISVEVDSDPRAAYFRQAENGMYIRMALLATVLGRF

Row | Target | log2 fold change
1 | CASP10 isoform 4 (UniProt Q92851) | 0.177
2 | CPT2 (UniProt P23786) | -0.049
3 | CBX1 (UniProt P83916) | 0.06
4 | CD151 (UniProt P48509) | -0.04
5 | CS (UniProt O75390) | 0.027
6 | CSTF3 (UniProt Q12996) | -0.021
7 | CAD (UniProt P27708) | -0.115
8 | CCAR2 isoform 2 (UniProt Q8N163) | 0.103
9 | COX5A (UniProt P20674) | 0.029
10 | CDK12 (UniProt Q9NYV4) | -0.125
11 | CHCHD2 (UniProt Q9Y6H1) | 0.059
12 | CALB1 (UniProt P05937) | 0.022

Each target was assayed with Cc1cc(SCc2sc(-c3ccc(C(F)(F)F)cc3)nc2C)ccc1OCC(=O)O in the same assay as above.
Procedure, shortened: as §1

Row | Target | log2 fold change
13 | C9orf72 (UniProt Q96LT7) | 0.057
14 | CDK13 (UniProt Q14004) | 0.141
15 | CTBS (UniProt Q01459) | -0.018
16 | CCNB1 (UniProt P14635) | -0.025
17 | COMT (UniProt P21964) | 0.02
18 | CEPT1 (UniProt Q9Y6K0) | 0.047
19 | COPS4 (UniProt Q9BT78) | 0.002
20 | COASY isoform 2 (UniProt Q13057) | 0.045
21 | CNOT1 (UniProt A5YKK6) | 0.076
22 | CETN3 (UniProt O15182) | -0.094
23 | CPSF6 isoform 2 (UniProt Q16630) | -0.012
24 | CASTOR2 (UniProt A6NHX0) | 0.008
25 | CASC3 (UniProt O15234) | -0.067
26 | CLUH, A0A494C0R8 | -0.031
27 | CLTB (UniProt P09497) | -0.056
28 | CLCN3 isoform 2 (UniProt P51790) | -0.011
29 | CDC123 (UniProt O75794) | 0.115
30 | CD55 isoform 7 (UniProt P08174) | -0.031

Row | Target | log2 fold change
31 | CLUH (UniProt O75153) | 0.01
32 | CSNK1A1 (UniProt P48729) | 0.017
33 | CNTN4 (UniProt Q8IWV2) | -0.087
34 | CDC42BPA isoform 6 (UniProt Q5VT25) | 0.002
35 | CDK5RAP1 (UniProt Q96SZ6) | -0.025
36 | CASP10 isoform 4 (UniProt Q92851) | 0.201
37 | CPT2 (UniProt P23786) | 1.04 (active)
38 | CBX1 (UniProt P83916) | -0.056
39 | CD151 (UniProt P48509) | -0.043
40 | CS (UniProt O75390) | 0.061
41 | CSTF3 (UniProt Q12996) | -0.031
42 | CAD (UniProt P27708) | 0.053
43 | CCAR2 isoform 2 (UniProt Q8N163) | 0.169
44 | COX5A (UniProt P20674) | 0.011
45 | CDK12 (UniProt Q9NYV4) | 0.051
46 | CHCHD2 (UniProt Q9Y6H1) | -0.016
47 | CALB1 (UniProt P05937) | 0.017

Each target was assayed with Cc1ccc(-n2nc(C(C)(C)C)cc2NC(=O)Nc2ccc(OCCN3CCOCC3)c3ccccc23)cc1 [doramapimod] in the same assay as above.
Procedure, shortened: as §1

Row | Target | log2 fold change
48 | C9orf72 (UniProt Q96LT7) | 0.01
49 | CDK13 (UniProt Q14004) | -0.006
50 | CTBS (UniProt Q01459) | 0.009
51 | CCNB1 (UniProt P14635) | -0.011
52 | COMT (UniProt P21964) | 0
53 | CEPT1 (UniProt Q9Y6K0) | 0.021
54 | COPS4 (UniProt Q9BT78) | -0.014
55 | COASY isoform 2 (UniProt Q13057) | -0.063
56 | CNOT1 (UniProt A5YKK6) | -0.025
57 | CETN3 (UniProt O15182) | -0.018
58 | CPSF6 isoform 2 (UniProt Q16630) | 0.004
59 | CASTOR2 (UniProt A6NHX0) | 0.037
60 | CASC3 (UniProt O15234) | -0.025
61 | CLUH, A0A494C0R8 | 0.113
62 | CLTB (UniProt P09497) | -0.012
63 | CLCN3 isoform 2 (UniProt P51790) | 0.009
64 | CDC123 (UniProt O75794) | 0.003
65 | CD55 isoform 7 (UniProt P08174) | 0.02

Row | Target | log2 fold change
66 | CLUH (UniProt O75153) | 0.02
67 | CSNK1A1 (UniProt P48729) | 0.024
68 | CNTN4 (UniProt Q8IWV2) | -0.095
69 | CDC42BPA isoform 6 (UniProt Q5VT25) | 0.071
70 | CDK5RAP1 (UniProt Q96SZ6) | 0.05
71 | CASP10 isoform 4 (UniProt Q92851) | 0.028
72 | CPT2 (UniProt P23786) | -0.019
73 | CBX1 (UniProt P83916) | 0.105
74 | CD151 (UniProt P48509) | -0.056
75 | CS (UniProt O75390) | 0.017
76 | CSTF3 (UniProt Q12996) | -0.022
77 | CAD (UniProt P27708) | -0.028
78 | CCAR2 isoform 2 (UniProt Q8N163) | -0.009
79 | COX5A (UniProt P20674) | -0.039
80 | CDK12 (UniProt Q9NYV4) | 0.299
81 | CHCHD2 (UniProt Q9Y6H1) | -0.037
82 | CALB1 (UniProt P05937) | -0.006
